Among the data in PubChem BioAssay (NCI) are growth values, retold here.

Each structure is given as a SMILES string. The panel holds about 83,000 compounds, 20% with a hit somewhere; the sample as a whole holds those more often.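 Plates (96-well) were seeded with cells, treated with compound at one concentration, and incubated for 48 hours before percent growth was determined.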 Values without a mark were called inactive. Active and inactive are the calls of the source. How the source made its calls: active means growth percent below 10; inactive means the rest.

Test in all cases: NCI-60 one-dose screen, 48 h (100 = growth as untreated, 0 = no growth, -100 = all killed)
Experiment [1] deals with NCI-H23 lung. Conditions: 10 µM unless noted.
The test system of experiment [2] is NCI-H226 lung. Particulars: 10 µM unless noted.
The subject of experiment [3] is NCI-H322M lung. Particulars: 10 µM unless noted.
Experiment [4] relates to HOP-62 NSCLC. Conditions: 10 µM unless noted.
Experiment [5] deals with NCI-H460 lung. Particulars: 10 µM unless noted.
For experiment [6], the system named is HOP-92 NSCLC. Conditions: 10 µM unless noted.
Experiment [7] has as its system A549/ATCC NSCLC. Conditions: 10 µM unless noted.
For experiment [8], the system named is 786-0 renal. Conditions: 10 µM unless noted.
Experiment [9] relates to COLO 205 colon. Conditions: 10 µM unless noted.
Experiment [10] has as its system DU-145 prostate. Particulars: 10 µM unless noted.
The subject of experiment [11] is K-562 leukemia. Particulars: 10 µM unless noted.
Experiment [12] relates to MALME-3M melanoma. Conditions: 10 µM unless noted.
Experiment [13] has as its system MDA-MB-231 breast. Conditions: 10 µM unless noted.
Experiment [14] relates to RXF 393 renal. Particulars: 10 µM unless noted.
In experiment [15] the test system is SF-268 CNS. Conditions: 10 µM unless noted.
For experiment [16], the system named is SF-295 CNS. Particulars: 10 µM unless noted.
Experiment [17] concerns SF-539 CNS. Conditions: 10 µM unless noted.
The test system of experiment [18] is UACC-257 melanoma. Particulars: 10 µM.
The test system of experiment [19] is M14 melanoma. Conditions: 10 µM unless noted.
For experiment [20], the system named is NCI-H522 lung. Conditions: 10 µM unless noted.

For the compound `CCOC(=O)c1c(NC(=O)c2cccc(C(F)(F)F)c2)sc2c(CN3CCN(C)CC3)c(O)ccc12`, the growth in [1] is 53.4%; in [2] it was 83.8%; in [3], 8.01% (active); in experiment [4], 38.8%; in [5] it was -64.4% (active); in experiment [6], 30.7%. The growth in experiment [7] is 32%; in [8] it was -83.6% (active); in experiment [9], -55.1% (active); in [10] it was -85.6% (active); in experiment [11] it was 1.42% (active); in [12] it was -86.6% (active). The growth was -75.5% (active) in experiment [13]; 35.1% in experiment [14]; 26.2% in experiment [15]; -81% (active) in [16]; -94.7% (active) in experiment [17]; 28.1% in experiment [18]. The growth in [19] is -54.6% (active).

As to `Oc1ccccc1/C=N/Nc1nc(N/N=C/c2ccccc2O)nc(N2CCOCC2)n1`, the growth is 41.5% in experiment [1]; 23.3% in experiment [2]; 44.5% in experiment [3]; 25.7% in experiment [4]; 32.5% in experiment [5]; -12.8% (active) in [6]. For the same compound, the growth in experiment [7] was 13%; in experiment [8], 30.3%; in experiment [9], 48%; in experiment [10] it was 35.5%; in experiment [11] it was 25.4%; in experiment [12] it was 52.6%. The growth in [13] was 36.3%; in [14], -0.648% (active); in experiment [15], 72.3%; in experiment [16], 19.6%; in experiment [17], 51.8%; in experiment [18] it was 53.3%. Besides, the growth in experiment [19] was 37.6%.

In the case of `Cn1cc(-c2nn3cc(-c4cccnc4)nc3s2)c2cc(F)ccc21`, the growth is 93.9% in experiment [1]; 75% in experiment [2]; 87.8% in experiment [3]; 71.6% in experiment [4]; 94.2% in [5]; 60.5% in [6]. For the same compound, the growth is 70.2% in experiment [20]; 110% in [8]; 83.2% in experiment [9]; 98.1% in experiment [10]; 70.3% in experiment [12]; 67% in experiment [13]. In addition, the growth in experiment [14] was 103%; in [15], 112%; in [16], 92.5%; in [17] it was 80.3%; in experiment [19], 84.8%.

With `COc1cc(O)c2c(c1)/C=C/C[C@H](O)[C@H](O)C(=O)/C=C\C[C@H](C)OC2=O`, the growth in [1] was -1.38% (active); in experiment [2], 40.6%; in [3] it was 64%; in [4] it was 51.1%; in experiment [5] it was 23.2%; in experiment [6] it was -15.4% (active). Besides, the growth in experiment [7] is 58.6%; in experiment [8] it was 24.7%; in experiment [9], -5.15% (active); in experiment [10], -2.78% (active); in experiment [11], 9.06% (active); in experiment [12], -20.3% (active). Further, the growth in [13] was -7.72% (active); in experiment [14], -56.9% (active); in experiment [15], 34.9%; in [16], 60.2%; in [17], -24.8% (active); in experiment [18], -19.7% (active).

For the compound `COc1cc(NC2=C(Cl)C(=O)c3nc(C)ccc3C2=O)cc(OC)c1`, the growth in [1] is -55.6% (active); in [2] it was 68.6%; in [3] it was 89.8%; in [4], 0.846% (active); in experiment [5] it was 2.02% (active); in experiment [6], -12.2% (active). Further, the growth in [7] was 42.4%; in experiment [8], -59.5% (active); in experiment [9], -80.5% (active); in experiment [10], -93% (active); in experiment [11] it was 4.73% (active); in [12], -89.4% (active). For the same compound, the growth in experiment [13] is -28.6% (active); in experiment [14], -97.2% (active); in experiment [15], 37%; in experiment [16], 51.6%; in experiment [17], -30.9% (active); in experiment [18], -92% (active). Also, the growth in experiment [19] was -96% (active).

As to `CS(=O)c1nccc(-c2c(-c3ccc(F)c(OCCc4ccc(F)cc4)c3)nc3sccn23)n1` (centres undefined), the growth is 7.95% (active) in experiment [1]; 111% in experiment [2]; 65.4% in [3]; 99.7% in experiment [4]; 59.1% in [5]; 47.1% in experiment [6]. In addition, the growth in experiment [7] is 101%; in experiment [8], 95.3%; in experiment [9] it was 102%; in [10] it was 1.03% (active); in experiment [11] it was 7.91% (active); in experiment [12], 55.6%. Further, the growth was 45% in [13]; 60.9% in [14]; 93.3% in experiment [15]; 98.3% in [16]; 91.2% in [17]; -0.163% (active) in experiment [18]. For the same compound, the growth in experiment [19] was 67.6%.

Consider `O=C(CCCCCCN1CC(=O)N2[C@@H](c3ccc(Cl)c(F)c3)c3[nH]c4ccccc4c3C[C@H]2C1=O)NO`, for which the growth in experiment [1] was 95.3%; in experiment [2], 101%; in experiment [3], 86.1%; in experiment [4], 78.8%; in experiment [5], 79.5%; in experiment [6], 92.2%. The growth in [7] was 104%; in experiment [8], 93.9%; in [9], 97.4%; in experiment [10], 87.8%; in experiment [11], 53.7%; in experiment [12] it was 59.8%. The growth is 75.9% in experiment [13]; 100% in experiment [14]; 106% in experiment [15]; 78.7% in experiment [16]; 83.8% in experiment [17]; 82% in [18]. For the same compound, in experiment [19], the growth is 82.4%.

As to `O=C(NNc1nc2cc(F)cc(F)c2n2cccc12)c1ncccn1`, the growth in experiment [1] is 11.2%; in experiment [2], -2.14% (active); in [3], 25.5%; in experiment [4], 19.7%; in experiment [5], 6% (active); in experiment [6], 61.2%. In addition, the growth in experiment [7] is 18.7%; in experiment [8] it was 0.547% (active); in [9] it was 16.9%; in experiment [10], 20.6%; in experiment [11] it was 17.8%; in experiment [12] it was 25.9%. The growth is 34.9% in experiment [13]; 33% in experiment [14]; 13.6% in experiment [15]; 12.6% in [16]; -0.152% (active) in experiment [17]; 12.9% in experiment [18]. Also, in experiment [19], the growth is -18.1% (active).
